Results from the supplement of paper PMC8728848.
This is one part of a sample in which the strongest signals are shown more often than they occur.

How the values were obtained:
Assay in all cases: glycan array binding signal (z-score within array); higher = stronger binding
Details in all cases: glycan notation: IUPAC condensed, linker removed
[1] = target: Fuc(a1-2)Gal(b1-3)GlcNAc(b1-3)GalNAc
How it was run: (§1)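 The binding signal is a Z-score computed within each array. Data were drawn from 3228 arrays in the Consortium for Functional Glycomics database, restricted to those with a known protein sequence. Scores were averaged over arrays of the same protein sequence at different concentrations or buffers, and over linkers, and negative values can be taken as non-binding.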

Fuc(a1-2)Gal(b1-4)Glc = target: Fuc(a1-2)Gal(b1-4)Glc
How it was run: as §1

[2] = target: Fuc(a1-2)Gal(b1-4)GlcNAc(b1-2)[Fuc(a1-2)Gal(b1-4)GlcNAc(b1-4)]Man(a1-3)[Fuc(a1-2)Gal(b1-4)GlcNAc(b1-2)Man(a1-6)]Man(b1-4)GlcNAc(b1-4)GlcNAc
How it was run: as §1

[3] = target: Fuc(a1-2)Gal(b1-4)GlcNAc(b1-3)GalNAc
How it was run: as §1

[4] = target: Fuc(a1-2)Gal(b1-4)GlcNAc(b1-3)[Fuc(a1-3)[Gal(b1-4)]GlcNAc(b1-6)]Gal(b1-4)Glc
How it was run: as §1

[5] = target: Fuc(a1-2)Gal(b1-4)[Fuc(a1-3)]GlcNAc(b1-2)[Fuc(a1-2)Gal(b1-4)[Fuc(a1-3)]GlcNAc(b1-4)]Man(a1-3)[Fuc(a1-2)Gal(b1-4)[Fuc(a1-3)]GlcNAc(b1-2)Man(a1-6)]Man(b1-4)GlcNAc(b1-4)GlcNAc
How it was run: as §1

[6] = target: Fuc(a1-2)[Gal(a1-3)]Gal(b1-4)GlcNAc(b1-2)Man(a1-3)[Fuc(a1-2)[Gal(a1-3)]Gal(b1-4)GlcNAc(b1-2)Man(a1-6)]Man(b1-4)GlcNAc(b1-4)GlcNAc
How it was run: as §1

[7] = target: Fuc(a1-2)[GalNAc(a1-3)]Gal(b1-3)GlcNAc
How it was run: as §1

[8] = target: Fuc(a1-2)[GalNAc(a1-3)]Gal(b1-3)GlcNAc(b1-6)GalNAc
How it was run: as §1

[9] = target: Fuc(a1-2)[GalNAc(a1-3)]Gal(b1-4)GlcNAc(b1-2)Man(a1-3)[Fuc(a1-2)[GalNAc(a1-3)]Gal(b1-4)GlcNAc(b1-2)Man(a1-6)]Man(b1-4)GlcNAc(b1-4)GlcNAc
How it was run: as §1

[10] = target: Fuc(a1-2)[GalNAc(a1-3)]Gal(b1-4)GlcNAc(b1-6)GalNAc
How it was run: as §1

[11] = target: Fuc(a1-3)[Gal(b1-4)]GlcNAc(b1-3)GalNAc
How it was run: as §1

Fuc(a1-4)GlcNAc = target: Fuc(a1-4)GlcNAc
How it was run: as §1

Gal(a1-3)Gal(b1-4)GlcNAc = target: Gal(a1-3)Gal(b1-4)GlcNAc
How it was run: as §1

Gal(b1-2)Gal = target: Gal(b1-2)Gal
How it was run: as §1

Gal(b1-3)Gal = target: Gal(b1-3)Gal
How it was run: as §1

[12] = target: Gal(b1-3)GalNAc(b1-4)Gal(b1-4)Glc
How it was run: as §1

[13] = target: Gal(b1-3)GlcNAc(a1-6)Gal(b1-4)GlcNAc
How it was run: as §1

[14] = target: Gal(b1-3)GlcNAc(b1-3)Gal(b1-3)GlcNAc
How it was run: as §1

[15] = target: Gal(b1-3)GlcNAc(b1-3)Gal(b1-4)[Fuc(a1-3)]GlcNAc(b1-6)[Gal(b1-3)GlcNAc(b1-3)]Gal(b1-4)Glc
How it was run: as §1

[16] = target: Gal(b1-3)[Fuc(a1-4)]GlcNAc(b1-6)GalNAc
How it was run: as §1

[17] = target: Gal(b1-4)GlcNAc(b1-3)Gal(b1-4)GlcNAc(b1-2)[Gal(b1-4)GlcNAc(b1-3)Gal(b1-4)GlcNAc(b1-6)]Man(a1-6)[Gal(b1-4)GlcNAc(b1-3)Gal(b1-4)GlcNAc(b1-2)Man(a1-3)]Man(b1-4)GlcNAc(b1-4)GlcNAc
How it was run: as §1

[18] = target: Gal(b1-4)GlcNAc(b1-3)Gal(b1-4)GlcNAc(b1-3)Gal(b1-4)GlcNAc(b1-2)Man(a1-3)[Gal(b1-4)GlcNAc(b1-3)Gal(b1-4)GlcNAc(b1-3)Gal(b1-4)GlcNAc(b1-2)Man(a1-6)]Man(b1-4)GlcNAc(b1-4)GlcNAc
How it was run: as §1

[19] = target: Gal(b1-4)GlcNAc(b1-3)Gal(b1-4)GlcNAc(b1-3)Gal(b1-4)GlcNAc(b1-3)Gal(b1-4)GlcNAc(b1-3)Gal(b1-4)GlcNAc(b1-2)Man(a1-3)[Gal(b1-4)GlcNAc(b1-3)Gal(b1-4)GlcNAc(b1-3)Gal(b1-4)GlcNAc(b1-3)Gal(b1-4)GlcNAc(b1-3)Gal(b1-4)GlcNAc(b1-2)Man(a1-6)]Man(b1-4)GlcNAc(b1-4)GlcNAc
How it was run: as §1

[20] = target: Gal(b1-4)GlcNAc(b1-3)Gal(b1-4)GlcNAc(b1-3)Gal(b1-4)GlcNAc(b1-3)Gal(b1-4)GlcNAc(b1-3)Gal(b1-4)GlcNAc(b1-2)[Gal(b1-4)GlcNAc(b1-3)Gal(b1-4)GlcNAc(b1-3)Gal(b1-4)GlcNAc(b1-3)Gal(b1-4)GlcNAc(b1-3)Gal(b1-4)GlcNAc(b1-6)]Man(a1-6)[Gal(b1-4)GlcNAc(b1-3)Gal(b1-4)GlcNAc(b1-3)Gal(b1-4)GlcNAc(b1-3)Gal(b1-4)GlcNAc(b1-3)Gal(b1-4)GlcNAc(b1-2)Man(a1-3)]Man(b1-4)GlcNAc(b1-4)[Fuc(a1-6)]GlcNAc
How it was run: as §1

[21] = target: Gal3S(b1-4)[Fuc(a1-3)]GlcNAc
How it was run: as §1

Gal3S6S(b1-4)GlcNAc6S = target: Gal3S6S(b1-4)GlcNAc6S
How it was run: as §1

GalNAc(a1-3)Gal = target: GalNAc(a1-3)Gal
How it was run: as §1

B1: PkBDPgamma (Plasmodium knowlesi) (protein)
chain: SAINQIFLQNNVMDKCNDKRKRGERDWDCPTEKDVCIPDRRYQLCMMEITNLVDTDTHFHSDIIFRKSYSRRRLIYDVGGRGDLLLKKYNNVYSEDLCKDIKWSLQDFGDIIMGTDMEGIGYSLVVQNNLRSIFGTGTSAELDRKKWWNDHKKDIWKAMILSVKEKNRYSAWNCKEDVQIKVEPQIYRWIREWGRDYMSEFREQRRKLNEKCEDKLYYSTMLICTLPPCNNACKSYDEWITGKKKQWDVLSTKFSSVKKAQKIETENIARAYDILKQELNGFNEVTFENEINKRDKLYNYFCVCIVQEARKNTQENVKNVGSGVESKAPSSNPINEAVKSSSGEGKVQEDSAHRSVNEGEGKSSTNEADPGSQPGAAASGGGSGGGTGGGVDLAPQMLRELQETNAALQDVRELLRQQVKEITFLKNTVMECDACGGPLDRNLPPLAPLGPTGGWSHPQFEK
[1]
  glycan array binding signal (z-score): 0.928
Fuc(a1-2)Gal(b1-4)Glc
  glycan array binding signal (z-score): -0.028
[2]
  glycan array binding signal (z-score): -0.391
[3]
  glycan array binding signal (z-score): 1.14
[4]
  glycan array binding signal (z-score): -0.305
[5]
  glycan array binding signal (z-score): 0.541
[6]
  glycan array binding signal (z-score): 0.37
[7]
  glycan array binding signal (z-score): 0.388
[8]
  glycan array binding signal (z-score): -0.403
[9]
  glycan array binding signal (z-score): 0.106
[10]
  glycan array binding signal (z-score): -0.264
[11]
  glycan array binding signal (z-score): 0.185
Fuc(a1-4)GlcNAc
  glycan array binding signal (z-score): -0.191
Gal(a1-3)Gal(b1-4)GlcNAc
  glycan array binding signal (z-score): -0.331
Gal(b1-2)Gal
  glycan array binding signal (z-score): -0.181
Gal(b1-3)Gal
  glycan array binding signal (z-score): 0.074
[12]
  glycan array binding signal (z-score): 0.593
[13]
  glycan array binding signal (z-score): -0.036
[14]
  glycan array binding signal (z-score): -0.37
[15]
  glycan array binding signal (z-score): -0.308
[16]
  glycan array binding signal (z-score): -0.142
[17]
  glycan array binding signal (z-score): 0.897
[18]
  glycan array binding signal (z-score): 0.866
[19]
  glycan array binding signal (z-score): 1.25
[20]
  glycan array binding signal (z-score): 0.939
[21]
  glycan array binding signal (z-score): -0.081
Gal3S6S(b1-4)GlcNAc6S
  glycan array binding signal (z-score): -0.041
GalNAc(a1-3)Gal
  glycan array binding signal (z-score): -0.429
